About 7,900 targets were measured; listed, in parts, are those with a hit and a random draw of the rest. About 0.6% of all pairs of compound and target were hits.
Assays:
Assay in all cases: log2 fold change, soluble protein after heating vs DMSO (PISA); higher = thermal stabilisation; K562 cells, 10 uM, 30 min; active = over 0.2 and 3.5 SD of the protein, either way, in both replicates (recomputed)
saracatinib = compound: CN1CCN(CCOc2cc(OC3CCOCC3)c3c(Nc4c(Cl)ccc5c4OCO5)ncnc3c2)CC1 [saracatinib]
In short: (§1)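 K562 cells at 2×10^6 cells/mL were exposed to 10 μM compound for 30 min, then aliquots were heated for 3 min across 48°C-58°C, pooled, and extracted in PBS containing 0.5% NP-40 at 4°C. The supernatant after 21,000xg for 90 min was taken as soluble protein and measured by TMTpro 16plex LC-MS/MS with channel sums equalised. Thermal stability is reported relative to control samples, with values from duplicates. Fold changes are given on a log2 scale.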

sotrastaurin = compound: CN1CCN(c2nc(C3=C(c4c[nH]c5ccccc45)C(=O)NC3=O)c3ccccc3n2)CC1 [sotrastaurin]
In short: as §1

alvocidib = compound: CN1CC[C@H](c2c(O)cc(O)c3c(=O)cc(-c4ccccc4Cl)oc23)[C@H](O)C1 [alvocidib]
In short: as §1

Tubastatin A = compound: CN1CCc2c(c3ccccc3n2Cc2ccc(C(=O)NO)cc2)C1 [Tubastatin A]
In short: as §1

[1] = compound: CNC(=O)C1=CC=CC=C1NC2=NC(=NC=C2Cl)NC3=C(C=C(C=C3)N4CCOCC4)OC
In short: as §1

defactinib = compound: CNC(=O)c1ccc(Nc2ncc(C(F)(F)F)c(NCc3nccnc3N(C)S(C)(=O)=O)n2)cc1 [defactinib]
In short: as §1

rucaparib = compound: CNCc1ccc(-c2[nH]c3cc(F)cc4c3c2CCNC4=O)cc1 [rucaparib]
In short: as §1

[2] = compound: CNc1nc(-c2ccc3c(N)n[nH]c3c2)cc(N2C[C@@H](C(=O)NC3CCCCC3)CC[C@H]2C)n1
In short: as §1

encorafenib = compound: COC(=O)N[C@@H](C)CNc1nccc(-c2cn(C(C)C)nc2-c2cc(Cl)cc(NS(C)(=O)=O)c2F)n1 [encorafenib]
In short: as §1

[3] = compound: COC(=O)[C@H](CCSC)NC(=O)C1=C(C=C(C=C1)NC[C@H](CS)N)C2=CC=CC=C2
In short: as §1

[4] = compound: COC1=CC=C(C=C1)CN2C=CC3=C2C=C(C=C3)C(=O)NO
In short: as §1

filanesib = compound: CON(C)C(=O)N1N=C(c2cc(F)ccc2F)S[C@@]1(CCCN)c1ccccc1 [filanesib]
In short: as §1

zotarolimus = compound: CO[C@H]1C[C@@H]2CC[C@@H](C)[C@@](O)(O2)C(=O)C(=O)N2CCCC[C@H]2C(=O)O[C@H]([C@H](C)C[C@@H]2CC[C@H](n3cnnn3)[C@H](OC)C2)CC(=O)[C@H](C)/C=C(\C)[C@@H](O)[C@@H](OC)C(=O)[C@H](C)C[C@H](C)/C=C/C=C/C=C/1C [zotarolimus]
In short: as §1

idasanutlin = compound: COc1cc(C(=O)O)ccc1NC(=O)[C@@H]1N[C@@H](CC(C)(C)C)[C@](C#N)(c2ccc(Cl)cc2F)[C@H]1c1cccc(Cl)c1F [idasanutlin]
In short: as §1

alisertib = compound: COc1cc(Nc2ncc3c(n2)-c2ccc(Cl)cc2C(c2c(F)cccc2OC)=NC3)ccc1C(=O)O [alisertib]
In short: as §1

[5] = compound: COc1cc2nc(-c3cc(F)ccc3O)nc(N[C@@H]3CNC[C@H]3C(C)(C)O)c2cc1OC
In short: as §1

gefitinib = compound: COc1cc2ncnc(Nc3ccc(F)c(Cl)c3)c2cc1OCCCN1CCOCC1 [gefitinib]
In short: as §1

[6] = compound: COc1cccc2cc(-c3nc([C@H]4CC[C@H](C(=O)O)CC4)n4ncnc(N)c34)[nH]c12
In short: as §1

lapatinib = compound: CS(=O)(=O)CCNCc1ccc(-c2ccc3ncnc(Nc4ccc(OCc5cccc(F)c5)c(Cl)c4)c3c2)o1 [lapatinib]
In short: as §1

pictilisib = compound: CS(=O)(=O)N1CCN(Cc2cc3nc(-c4cccc5[nH]ncc45)nc(N4CCOCC4)c3s2)CC1 [pictilisib]
In short: as §1

Measured: log2 fold change

BTAF1 (UniProt O14981)
Sequence of UniProt O14981 (O14981 whole entry, looked up): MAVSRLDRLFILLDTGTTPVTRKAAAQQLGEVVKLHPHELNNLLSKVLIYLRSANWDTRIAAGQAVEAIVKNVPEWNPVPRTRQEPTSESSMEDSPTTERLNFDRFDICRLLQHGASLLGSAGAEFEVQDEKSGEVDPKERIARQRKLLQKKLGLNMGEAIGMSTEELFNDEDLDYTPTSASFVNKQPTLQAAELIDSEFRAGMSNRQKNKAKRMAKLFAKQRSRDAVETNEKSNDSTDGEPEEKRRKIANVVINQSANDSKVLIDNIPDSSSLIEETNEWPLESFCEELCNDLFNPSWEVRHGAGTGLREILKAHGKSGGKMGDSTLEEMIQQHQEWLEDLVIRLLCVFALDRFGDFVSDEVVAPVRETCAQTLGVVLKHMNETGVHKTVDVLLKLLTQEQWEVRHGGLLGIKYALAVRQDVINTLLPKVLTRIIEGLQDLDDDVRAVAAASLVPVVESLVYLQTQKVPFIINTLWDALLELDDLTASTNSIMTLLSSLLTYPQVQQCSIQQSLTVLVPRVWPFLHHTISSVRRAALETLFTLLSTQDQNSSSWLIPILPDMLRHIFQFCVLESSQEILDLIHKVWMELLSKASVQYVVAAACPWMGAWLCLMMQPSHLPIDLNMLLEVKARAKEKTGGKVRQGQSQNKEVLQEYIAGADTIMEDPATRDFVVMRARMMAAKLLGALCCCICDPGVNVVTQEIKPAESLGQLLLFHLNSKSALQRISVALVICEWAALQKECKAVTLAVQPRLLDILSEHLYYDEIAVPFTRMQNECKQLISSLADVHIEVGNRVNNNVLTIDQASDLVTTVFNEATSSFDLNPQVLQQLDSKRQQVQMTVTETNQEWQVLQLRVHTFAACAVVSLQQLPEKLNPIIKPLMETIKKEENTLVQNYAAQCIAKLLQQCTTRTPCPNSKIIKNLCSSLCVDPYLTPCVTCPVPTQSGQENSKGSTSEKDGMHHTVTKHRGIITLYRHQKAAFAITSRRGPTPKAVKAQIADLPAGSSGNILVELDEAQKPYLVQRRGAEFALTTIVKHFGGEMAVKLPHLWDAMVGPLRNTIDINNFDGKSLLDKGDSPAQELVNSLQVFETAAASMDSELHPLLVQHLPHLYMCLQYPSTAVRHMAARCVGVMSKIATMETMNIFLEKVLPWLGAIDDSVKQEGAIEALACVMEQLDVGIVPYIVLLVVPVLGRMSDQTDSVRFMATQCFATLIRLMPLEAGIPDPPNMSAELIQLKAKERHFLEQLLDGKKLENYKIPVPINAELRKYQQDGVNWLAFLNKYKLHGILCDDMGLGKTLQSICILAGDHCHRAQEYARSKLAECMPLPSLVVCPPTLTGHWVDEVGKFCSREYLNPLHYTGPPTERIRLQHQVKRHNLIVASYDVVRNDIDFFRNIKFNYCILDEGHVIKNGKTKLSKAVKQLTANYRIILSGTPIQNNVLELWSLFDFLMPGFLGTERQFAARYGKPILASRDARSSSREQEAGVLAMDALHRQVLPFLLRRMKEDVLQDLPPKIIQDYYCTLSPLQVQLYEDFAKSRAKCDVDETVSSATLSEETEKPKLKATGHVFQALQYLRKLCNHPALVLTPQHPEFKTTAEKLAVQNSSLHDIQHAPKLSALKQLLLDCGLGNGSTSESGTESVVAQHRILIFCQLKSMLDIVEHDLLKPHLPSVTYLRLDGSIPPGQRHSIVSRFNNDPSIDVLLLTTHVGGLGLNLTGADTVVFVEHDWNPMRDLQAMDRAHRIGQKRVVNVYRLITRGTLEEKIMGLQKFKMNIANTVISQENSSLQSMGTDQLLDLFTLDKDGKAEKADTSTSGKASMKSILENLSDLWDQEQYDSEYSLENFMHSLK
inactive: saracatinib 0.087 | sotrastaurin 0.001 | alvocidib -0.022 | Tubastatin A -0.041 | [1] -0.027 | defactinib -0.074 | rucaparib -0.089 | [2] -0.012 | encorafenib 0.026 | [3] 0.007 | [4] 0.018 | filanesib -0.006 | zotarolimus -0.004 | idasanutlin -0.095 | alisertib 0.175 | [5] 0.093 | gefitinib -0.045 | [6] -0.028 | lapatinib -0.01 | pictilisib -0.032

AIFM2 (UniProt Q9BRQ8)
Sequence of UniProt Q9BRQ8 (Q9BRQ8 whole entry, looked up): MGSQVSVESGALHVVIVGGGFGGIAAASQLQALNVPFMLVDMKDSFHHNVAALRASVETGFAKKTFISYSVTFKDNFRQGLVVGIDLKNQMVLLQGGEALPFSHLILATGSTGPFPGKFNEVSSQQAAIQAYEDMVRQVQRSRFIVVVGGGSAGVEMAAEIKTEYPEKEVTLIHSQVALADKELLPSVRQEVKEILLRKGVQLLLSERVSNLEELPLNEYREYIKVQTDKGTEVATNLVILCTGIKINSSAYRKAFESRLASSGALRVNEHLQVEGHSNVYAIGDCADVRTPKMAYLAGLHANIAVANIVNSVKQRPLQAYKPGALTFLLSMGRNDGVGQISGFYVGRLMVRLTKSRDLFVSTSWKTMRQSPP
inactive: saracatinib 0.017 | sotrastaurin 0.08 | alvocidib -0.02 | Tubastatin A -0.026 | [1] -0.016 | defactinib -0.029 | rucaparib 0.011 | [2] 0.003 | encorafenib -0.017 | [3] -0.01 | [4] -0.019 | filanesib -0.025 | zotarolimus 0.097 | idasanutlin -0.017 | alisertib -0.078 | [5] 0.023 | gefitinib 0.096 | [6] 0.061 | lapatinib 0.135 | pictilisib 0.121

ATP13A3 (UniProt Q9H7F0)
inactive: saracatinib -0.029 | sotrastaurin 0.048 | alvocidib -0.159 | Tubastatin A 0.002 | [1] -0.005 | defactinib -0.014 | rucaparib 0.091 | [2] 0.013 | encorafenib 0.037 | [3] 0.037 | [4] -0.034 | filanesib 0.054 | zotarolimus -0.158 | idasanutlin -0.027 | alisertib -0.098 | [5] -0.078 | gefitinib -0.02 | [6] -0.038 | lapatinib 0.005 | pictilisib 0.104

AHSA1 (UniProt O95433)
inactive: saracatinib 0.022 | sotrastaurin 0.014 | alvocidib -0.039 | Tubastatin A -0.003 | [1] 0 | defactinib -0.061 | rucaparib -0.084 | [2] 0.011 | encorafenib 0.02 | [3] -0.008 | [4] -0.029 | filanesib -0.061 | zotarolimus 0.003 | idasanutlin -0.064 | alisertib -0.037 | [5] 0.109 | gefitinib 0.022 | [6] 0.031 | lapatinib -0.02 | pictilisib -0.023

ALG3 (UniProt Q92685)
Sequence of UniProt Q92685 (Q92685 whole entry, looked up): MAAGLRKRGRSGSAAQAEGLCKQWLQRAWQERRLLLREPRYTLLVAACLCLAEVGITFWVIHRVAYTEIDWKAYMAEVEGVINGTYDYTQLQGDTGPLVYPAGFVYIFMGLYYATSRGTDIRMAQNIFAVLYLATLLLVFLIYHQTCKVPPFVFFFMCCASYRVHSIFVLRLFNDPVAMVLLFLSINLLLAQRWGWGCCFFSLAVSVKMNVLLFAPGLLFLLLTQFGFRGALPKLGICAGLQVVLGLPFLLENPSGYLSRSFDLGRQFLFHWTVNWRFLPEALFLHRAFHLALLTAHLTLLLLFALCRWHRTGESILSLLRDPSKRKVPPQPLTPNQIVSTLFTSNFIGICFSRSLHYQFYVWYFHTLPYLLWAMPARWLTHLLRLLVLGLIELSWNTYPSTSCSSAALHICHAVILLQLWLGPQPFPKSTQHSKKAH
inactive: saracatinib 0.145 | sotrastaurin -0.047 | alvocidib 0.055 | Tubastatin A -0.056 | [1] 0.116 | defactinib 0.009 | rucaparib 0.1 | [2] 0.056 | encorafenib 0.076 | [3] 0.013 | [4] 0.109 | filanesib -0.095 | zotarolimus 0.06 | idasanutlin -0.212 | alisertib -0.001 | [5] 0.035 | gefitinib -0.046 | [6] 0 | lapatinib 0.104 | pictilisib 0.006

BYSL (UniProt Q13895)
inactive: saracatinib -0.042 | sotrastaurin -0.101 | alvocidib -0.03 | Tubastatin A 0.136 | [1] 0.034 | defactinib -0.004 | rucaparib -0.004 | [2] 0.094 | encorafenib 0.034 | [3] -0.073 | [4] -0.033 | filanesib 0.078 | zotarolimus 0.065 | idasanutlin -0.057 | alisertib 0.022 | [5] 0.207 | gefitinib -0.03 | [6] -0.057 | lapatinib 0.032 | pictilisib -0.022

ACSL5 isoform 3 (UniProt Q9ULC5)
inactive: saracatinib 0.058 | sotrastaurin 0.078 | alvocidib -0.082 | Tubastatin A -0.057 | [1] 0.071 | defactinib -0.063 | rucaparib 0.005 | [2] -0.132 | encorafenib -0.072 | [3] 0 | [4] -0.023 | filanesib -0.118 | zotarolimus 0.073 | idasanutlin -0.148 | alisertib -0.009 | [5] -0.259 | gefitinib 0.068 | [6] 0.074 | lapatinib 0.074 | pictilisib 0.065

BCCIP (UniProt Q9P287)
inactive: saracatinib -0.132 | sotrastaurin 0 | alvocidib 0.065 | Tubastatin A -0.045 | [1] -0.013 | defactinib 0.072 | rucaparib 0.165 | [2] 0.02 | encorafenib 0.076 | [3] -0.049 | [4] -0.022 | filanesib 0.06 | zotarolimus 0.031 | idasanutlin -0.048 | alisertib -0.086 | [5] 0.033 | gefitinib 0.036 | [6] -0.024 | lapatinib 0.01 | pictilisib -0.024

ACAD9 (UniProt Q9H845)
inactive: saracatinib 0.008 | sotrastaurin 0.004 | alvocidib -0.012 | Tubastatin A -0.041 | [1] -0.001 | defactinib -0.026 | rucaparib -0.038 | [2] -0.025 | encorafenib -0.004 | [3] -0.015 | [4] -0.005 | filanesib -0.069 | zotarolimus -0.017 | idasanutlin 0.017 | alisertib -0.012 | [5] 0.03 | gefitinib 0.016 | [6] 0.083 | lapatinib -0.015 | pictilisib 0.082

ACP1 (UniProt P24666)
Sequence of UniProt P24666 (P24666 whole entry, looked up): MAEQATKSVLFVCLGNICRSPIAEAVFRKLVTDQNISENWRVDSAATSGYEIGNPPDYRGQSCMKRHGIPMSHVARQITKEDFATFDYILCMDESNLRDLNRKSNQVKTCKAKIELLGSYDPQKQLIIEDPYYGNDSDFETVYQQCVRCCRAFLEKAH
inactive: saracatinib -0.031 | sotrastaurin -0.054 | alvocidib -0.111 | Tubastatin A 0.141 | [1] -0.1 | defactinib -0.044 | rucaparib 0.12 | [2] 0.123 | encorafenib 0.035 | [3] -0.111 | [4] 0.008 | filanesib -0.047 | zotarolimus -0.039 | idasanutlin -0.078 | alisertib 0.029 | [5] 0.056 | gefitinib 0.003 | [6] -0.086 | lapatinib -0.073 | pictilisib -0.062

AFDN isoform 5 (UniProt P55196)
Sequence of UniProt P55196 (P55196 whole entry, looked up): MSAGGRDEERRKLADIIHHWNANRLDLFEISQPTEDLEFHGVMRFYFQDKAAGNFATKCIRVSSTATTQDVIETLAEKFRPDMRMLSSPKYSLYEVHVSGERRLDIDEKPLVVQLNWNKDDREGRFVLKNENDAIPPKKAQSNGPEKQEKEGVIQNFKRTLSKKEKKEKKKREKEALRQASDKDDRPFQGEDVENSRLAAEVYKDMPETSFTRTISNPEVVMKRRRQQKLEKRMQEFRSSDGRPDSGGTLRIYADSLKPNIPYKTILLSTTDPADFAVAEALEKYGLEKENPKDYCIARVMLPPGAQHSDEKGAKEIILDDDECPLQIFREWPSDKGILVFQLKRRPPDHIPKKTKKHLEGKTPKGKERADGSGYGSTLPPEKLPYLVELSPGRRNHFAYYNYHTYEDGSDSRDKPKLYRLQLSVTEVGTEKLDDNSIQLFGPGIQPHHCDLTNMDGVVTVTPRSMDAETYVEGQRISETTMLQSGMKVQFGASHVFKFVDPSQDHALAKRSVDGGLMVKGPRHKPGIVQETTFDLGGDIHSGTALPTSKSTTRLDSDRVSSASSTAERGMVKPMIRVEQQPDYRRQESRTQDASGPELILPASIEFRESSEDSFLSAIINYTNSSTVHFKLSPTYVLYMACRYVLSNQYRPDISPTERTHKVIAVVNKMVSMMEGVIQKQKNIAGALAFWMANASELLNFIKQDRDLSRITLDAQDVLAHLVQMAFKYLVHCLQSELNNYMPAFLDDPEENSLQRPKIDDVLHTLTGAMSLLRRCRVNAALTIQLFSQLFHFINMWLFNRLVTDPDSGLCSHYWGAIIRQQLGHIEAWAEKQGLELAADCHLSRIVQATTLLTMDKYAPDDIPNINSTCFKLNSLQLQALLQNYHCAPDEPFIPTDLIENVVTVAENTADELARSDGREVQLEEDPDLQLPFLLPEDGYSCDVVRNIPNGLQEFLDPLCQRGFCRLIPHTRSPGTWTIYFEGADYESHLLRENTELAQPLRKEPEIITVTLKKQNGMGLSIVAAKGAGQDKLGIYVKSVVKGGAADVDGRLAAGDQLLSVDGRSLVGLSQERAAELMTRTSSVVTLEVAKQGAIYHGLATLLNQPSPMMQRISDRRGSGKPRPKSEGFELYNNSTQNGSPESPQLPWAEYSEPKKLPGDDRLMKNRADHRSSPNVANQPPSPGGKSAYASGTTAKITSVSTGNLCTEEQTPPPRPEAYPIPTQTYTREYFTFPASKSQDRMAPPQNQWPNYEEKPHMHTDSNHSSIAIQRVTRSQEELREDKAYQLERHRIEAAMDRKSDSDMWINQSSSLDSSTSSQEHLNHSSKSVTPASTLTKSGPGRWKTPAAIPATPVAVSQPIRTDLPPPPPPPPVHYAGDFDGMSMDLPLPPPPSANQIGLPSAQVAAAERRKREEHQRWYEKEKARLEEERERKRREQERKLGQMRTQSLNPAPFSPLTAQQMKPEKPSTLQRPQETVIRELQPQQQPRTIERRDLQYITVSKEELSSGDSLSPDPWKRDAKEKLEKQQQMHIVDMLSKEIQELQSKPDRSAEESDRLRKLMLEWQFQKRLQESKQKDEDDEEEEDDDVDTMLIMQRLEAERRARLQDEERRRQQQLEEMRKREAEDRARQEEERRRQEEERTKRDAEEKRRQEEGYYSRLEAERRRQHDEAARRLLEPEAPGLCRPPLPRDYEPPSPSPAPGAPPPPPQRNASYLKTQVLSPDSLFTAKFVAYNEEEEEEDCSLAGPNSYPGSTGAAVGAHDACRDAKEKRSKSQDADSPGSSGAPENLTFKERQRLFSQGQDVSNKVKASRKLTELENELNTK
inactive: saracatinib -0.034 | sotrastaurin -0.032 | alvocidib -0.095 | Tubastatin A 0.025 | [1] -0.043 | defactinib -0.115 | rucaparib 0.023 | [2] 0.035 | encorafenib 0.077 | [3] -0.033 | [4] 0.131 | filanesib 0.014 | zotarolimus 0.013 | idasanutlin -0.06 | alisertib 0 | [5] 0.034 | gefitinib -0.017 | [6] -0.009 | lapatinib -0.026 | pictilisib -0.009

AP2A1 (UniProt O95782)
inactive: saracatinib 0.049 | sotrastaurin 0.001 | alvocidib 0.027 | Tubastatin A 0.001 | [1] 0.004 | defactinib 0.012 | rucaparib 0.01 | [2] -0.047 | encorafenib 0.032 | [3] -0.038 | [4] 0.044 | filanesib 0.045 | zotarolimus 0.033 | idasanutlin 0.027 | alisertib -0.041 | [5] 0.008 | gefitinib 0.025 | [6] 0.005 | lapatinib 0.027 | pictilisib -0.042

BCL9L (UniProt Q86UU0)
inactive: saracatinib -0.042 | sotrastaurin 0.042 | alvocidib -0.012 | Tubastatin A 0.053 | [1] -0.017 | defactinib -0.014 | rucaparib 0.026 | [2] -0.092 | encorafenib -0.033 | [3] 0.069 | [4] -0.048 | filanesib 0.017 | zotarolimus -0.043 | idasanutlin 0.028 | alisertib 0.014 | [5] 0.02 | gefitinib 0.034 | [6] -0.067 | lapatinib 0.011 | pictilisib -0.007

B4GALNT1 (UniProt Q00973)
inactive: saracatinib -0.143 | sotrastaurin -0.07 | alvocidib 0.177 | Tubastatin A -0.057 | [1] -0.021 | defactinib -0.182 | rucaparib 0.017 | [2] 0.025 | encorafenib 0.144 | [3] -0.425 | [4] 0.023 | filanesib 0.092 | zotarolimus 0.081 | idasanutlin 0.093 | alisertib -0.063 | [5] -0.045 | gefitinib 0.119 | [6] 0.112 | lapatinib 0.097 | pictilisib -0.045

ALG11 (UniProt Q2TAA5)
inactive: saracatinib 0.047 | sotrastaurin 0.013 | alvocidib -0.064 | Tubastatin A -0.023 | [1] -0.018 | defactinib -0.021 | rucaparib -0.015 | [2] -0.021 | encorafenib 0.073 | [3] -0.082 | [4] -0.018 | filanesib -0.038 | zotarolimus 0.036 | idasanutlin -0.051 | alisertib -0.075 | [5] -0.003 | gefitinib 0.206 | [6] 0.026 | lapatinib 0.005 | pictilisib 0.032

ATG4B isoform 2 (UniProt Q9Y4P1)
Sequence of UniProt Q9Y4P1 (Q9Y4P1 whole entry, looked up): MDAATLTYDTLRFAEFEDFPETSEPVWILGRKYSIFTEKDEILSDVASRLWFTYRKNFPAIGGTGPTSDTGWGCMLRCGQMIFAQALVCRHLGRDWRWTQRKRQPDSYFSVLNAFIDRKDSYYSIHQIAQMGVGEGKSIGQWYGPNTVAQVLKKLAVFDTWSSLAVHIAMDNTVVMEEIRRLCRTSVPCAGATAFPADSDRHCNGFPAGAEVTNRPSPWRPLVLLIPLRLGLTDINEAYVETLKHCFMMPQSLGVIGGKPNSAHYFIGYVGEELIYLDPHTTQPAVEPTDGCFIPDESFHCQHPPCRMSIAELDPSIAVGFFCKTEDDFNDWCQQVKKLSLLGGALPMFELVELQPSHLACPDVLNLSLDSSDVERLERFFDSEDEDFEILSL
inactive: saracatinib -0.186 | sotrastaurin -0.297 | alvocidib -0.19 | Tubastatin A 0.02 | [1] 0.027 | defactinib -0.263 | rucaparib -0.02 | [2] 0.004 | encorafenib -0.003 | [3] -0.04 | [4] -0.003 | filanesib -0.142 | zotarolimus 0.048 | idasanutlin -0.045 | alisertib -0.009 | [5] -0.058 | gefitinib 0.005 | [6] -0.082 | lapatinib -0.157 | pictilisib -0.311

Reference: the supplement of paper PMC10849652
